Assay outcomes as filed in PubChem BioAssay.
HGIII-sPLA2 inh – Blocks human group III sPLA2 activity; inhibition, % at 12.2 µM; Q9NZ20; QFRET BODIPY PC-A2 liposome hydrolysis, fluorescence; hit rate 0.56% among 370,000; AID 743126;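 active = inhibition above mean plus 3 SD of compounds lying within the high and low control bounds, cut at about 19% in these data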;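 note: 0% = median of test compound wells and 100% = no enzyme DMSO wells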
FAS TE block – FAS thioesterase (human) inhibition. inhibition, % at 15 µM. hit rate 0.67% among 360,000. AID 602261. P49327. recombinant FAS-TE, OMFH fluorogenic substrate, fluorescence endpoint;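 active = compounds whose normalised, plate-corrected inhibition of enzyme fluorescence in the single-dose primary screen is 50% or more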;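 note: 0% = DMSO with enzyme and 100% = substrate without enzyme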
NR3A LBD binder – modulates the human NR3A ligand-binding domain; hit rate 2.5% among 340,000; AID 1259313; Tm shift relative to glycine control, % at 25 µM; NR3A LBD differential scanning fluorimetry, Tm shift; 0% = protein alone, 100% = glycine-bound protein;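 active = melting temperature shift of at least 10% of the positive control shift, at one fixed dose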
ADAM10 inh – inhibits human ADAM10 | O14672 | recombinant ADAM10, EDANS/DABCYL FRET peptide cleavage, 3 h | inhibition, % at 7 µM | hit rate 0.62% among 370,000 | AID 720582;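 active = inhibition above a per-campaign cutoff equal to the mean of compounds falling between control-based bounds plus 3 SD, cut at about 20% in these data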;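 note: 0% = DMSO wells while the 100% control is not disclosed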
Target sequence (O14672 214-748 limits assumed): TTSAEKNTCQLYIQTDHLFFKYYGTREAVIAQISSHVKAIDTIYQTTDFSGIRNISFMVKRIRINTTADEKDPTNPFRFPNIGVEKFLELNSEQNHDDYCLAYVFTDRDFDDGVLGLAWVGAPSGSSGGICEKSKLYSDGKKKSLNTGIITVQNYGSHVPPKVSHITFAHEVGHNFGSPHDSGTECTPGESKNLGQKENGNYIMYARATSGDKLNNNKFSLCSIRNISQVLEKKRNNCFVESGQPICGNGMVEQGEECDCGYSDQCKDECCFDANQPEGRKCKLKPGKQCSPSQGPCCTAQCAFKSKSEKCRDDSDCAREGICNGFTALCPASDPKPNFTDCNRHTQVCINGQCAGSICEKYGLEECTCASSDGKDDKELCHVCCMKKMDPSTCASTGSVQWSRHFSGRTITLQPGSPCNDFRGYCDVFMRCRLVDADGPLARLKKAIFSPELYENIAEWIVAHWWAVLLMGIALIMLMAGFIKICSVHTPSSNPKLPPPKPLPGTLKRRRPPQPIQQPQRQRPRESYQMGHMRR
ADAM17 inh – inhibitors of human ADAM17; P78536; recombinant ADAM17, EDANS/DABCYL FRET peptide cleavage; inhibition, % at 6.95 µM; hit rate 0.83% among 370,000;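 active = inhibition above the mean of compounds lying between control limits plus 3 SD, set per campaign, cut at about 8.5% in these data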;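 note: 0% = DMSO-only wells as the low control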
ADAM10 confirm – human ADAM10 inhibition, confirmation | ADAM10 QFRET peptide cleavage, EDANS fluorescence | inhibition, % at 6.95 µM | shares compounds with ADAM10 inh | hit rate 1% among 2,100;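 active = inhibition above about 20% chosen separately for each screening run, limit read from the data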;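 note: 0% = DMSO wells and 100% = marimastat wells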
ADAM17 ctr – ADAM17 inhibition, counter-screen for ADAM10 exosite hits | shares compounds with ADAM10 inh | ADAM17 QFRET peptide cleavage, EDANS fluorescence | inhibition, % at 6.95 µM | hit rate 0.5% among 2,100;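 active = mean triplicate inhibition above the solvent-only control wells' mean plus 3 SD, cut at about 12% in these data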;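 note: 0% = DMSO wells and 100% = marimastat wells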
ADAM10 counter – ADAM10 inhibition, counter-screen for ADAM17 exosite hits; shares compounds with ADAM17 inh; recombinant ADAM10, EDANS/DABCYL FRET peptide cleavage, 3 h; inhibition, % at 6.95 µM; hit rate 47% among 2,900;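 active = mean inhibition over the triplicate runs exceeds the activity threshold set in the earlier primary screen, cut at about 20% in these data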;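 note: 0% = DMSO wells and 100% = marimastat wells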
ADAM17 confirm – confirmation of inhibitors of human ADAM17; shares compounds with ADAM17 inh; recombinant ADAM17, EDANS/DABCYL QFRET peptide cleavage; inhibition, % at 6.95 µM; hit rate 65% among 2,900; AID 743257;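 active = mean inhibition across replicates above the hit cutoff set in the primary screen, cut at about 8.5% in these data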;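 note: 0% = DMSO wells and 100% = marimastat wells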
* hit, by the source's call; x = no result given. A selection: hits, their analogues and other compounds. The true share with any hit is near 4.3%.

SMILES	HGIII-sPLA2 inh	FAS TE block	NR3A LBD binder	ADAM10 inh	ADAM17 inh	ADAM10 confirm	ADAM17 ctr	ADAM10 counter	ADAM17 confirm
COc1ccc(/C=N/Nc2nc(-c3cccnc3)nc3ccccc23)cc1OC	-7	-2	-18	-54	-24	x	x	x	x
O=C(N[C@H](C(=O)N1CCC[C@H]1C(=O)NC1CCCC1)C1CCCCC1)c1cccs1	-2	x	x	-4	0	x	x	x	x
O=[N+]([O-])c1ccc2c(c1)CCCO[C@]21O[C@H](CCO)C[C@H](O)[C@H]1O	2	x	x	0	2	x	x	x	x
C[C@H](O)[C@@H]1CN2CCc3c([nH]c4c(-c5ccccc5)cccc34)[C@@H]2C[C@@H]1N(C)C(=O)NC1CCCCC1	-12	x	x	-44	-9	x	x	x	x
O=S(=O)(N/N=C/c1cn(Cc2ccccc2)c2ccccc12)c1ccccc1	-69	24	5	24*	9.6*	11	4	36*	19*
CC(C)C[C@H](NC(=O)c1nc[nH]c1C(=O)NCCCCCNC(=O)OC(C)(C)C)C(=O)OC(C)(C)C	-20	16	-15	23*	9.8*	4	0	35*	15*
CCc1nc2c(OCCC3CCCCC3)cccn2c1N(C)C(=O)c1ccc(C)cc1	18	22	x	29*	15*	7	2	10	7
CN1CCN(c2oc(COc3ccc(-c4ccccc4)cc3)nc2C#N)CC1	-43	17	-3	27*	18*	3	1	23*	14*
Cc1ccc(-n2c(SCC(=O)Nc3ccc(Oc4ccccc4)cc3)nnc2-c2ccco2)cc1	-7	x	x	0	0	x	x	x	x
CCCc1c(C(=O)N/N=C/c2ccc(-c3ccccc3)cc2)nnn1-c1nonc1N	11	-6	x	-8	2	x	x	x	x
Cc1cccc(OCCNc2cc(N3CCN(C)CC3)ccc2[N+](=O)[O-])c1	-7	18	-9	1	-6	x	x	x	x
CC(=O)Nc1cccc(-c2ccnc3c2CC(C)(C(=O)Nc2cccc(Oc4ccccc4)c2)O3)c1 (configuration not stated)	-32	19	x	25*	9.6*	8	3	20*	15*
CCOc1cc(N2CCCC2)ccc1[N+](=O)[O-]	2	-8	1	20*	9.3*	1	0	17	7
Cc1ccc(N(CC(O)CON=C2c3ccccc3-c3ccccc32)S(C)(=O)=O)cc1 (configuration not stated)	-48	31	-4	22*	12*	7	2	22*	14*
CC(=O)Nc1ccc(N(CC(O)Cn2c3ccccc3c3ccccc32)S(=O)(=O)c2ccc(C)cc2)cc1 (configuration not stated)	-50	31	22*	29*	10*	10	4	41*	23*
Cc1ccc([N+](=O)[O-])cc1-c1[nH]c(-c2ccc(O)c(O)c2)nc1-c1ccccc1	13	15	6	21*	8.8*	6	2	28*	13*
COC(=O)[C@]12C[C@H](CC(=O)N3CCCCC3)C(=O)N(CCc3ccc(OC)c(OC)c3)C1=C[C@H](C(C)(C)C)O[C@@H]2C	-3	x	x	-5	-2	x	x	x	x
Cc1cc(Cl)ccc1OCC(=O)NCCCCc1ccccc1	4	40	-21	5	5	x	x	x	x
C=C(C)C(=O)OCC(O)COc1ccc(C(C)(C)c2ccc(OCC(O)COC(=O)C(=C)C)cc2)cc1 (configuration not stated)	-64	25	-13	35*	9.5*	8	2	33*	18*
COC(=O)c1sccc1NC(=O)CSc1ccccc1NS(=O)(=O)c1ccc(Br)cc1	-77	39	-7	21*	11*	3	2	10	6
